The panel holds about 79,000 compounds, 15% with a hit somewhere; the sample as a whole holds those more often. Active and inactive are the calls of the source. No stated cut-off is given here; in the data, active means growth inhibition above about 70%; inactive means the rest.
What was measured:
[1] = NCI Yeast Anticancer Drug Screen. Data for the rad52 strain (AID 147);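 further: 0% = growth of vehicle-treated control cultures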; details: S. cerevisiae rad52 mutant growth inhibition, hits give high values
In short: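 DNA repair-defective yeast; compound exposure; growth scored against vehicle controls.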

[2] = NCI Yeast Anticancer Drug Screen. Data for the wt1 strain (AID 149);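 further: 0% = growth of vehicle-treated wt1 cultures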; details: S. cerevisiae wt1 strain (SPY 50644) growth inhibition, hits give high values
In short: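 Measured: growth of wt1 yeast under compound versus vehicle treatment, reported as inhibition.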

[3] = NCI Yeast Anticancer Drug Screen. Data for the rad50EPP+ strain (AID 151);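 further: 0% = growth of vehicle-treated control cultures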; details: S. cerevisiae rad50 mutant strain, hits give high values
In short: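 rad50EPP+ yeast treated with test compounds. Readout: growth vs vehicle control.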

[4] = NCI Yeast Anticancer Drug Screen. Data for the mgt1 strain (AID 153); details: S. cerevisiae mgt1 mutant growth inhibition, hits give high values
In short: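 Growth inhibition relative to vehicle controls was scored for the mgt1 yeast strain after compound exposure.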

[5] = NCI Yeast Anticancer Drug Screen. Data for the rad50 strain (AID 155);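 further: 0% = growth of vehicle-only cultures of the same strain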; details: S. cerevisiae rad50 strain growth inhibition, hits give high values
In short: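 Growth of the mutant yeast was measured after compound exposure and referenced to vehicle-treated cultures.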

[6] = NCI Yeast Anticancer Drug Screen. Data for the mec2-1 strain (AID 157); details: S. cerevisiae mec2-1 strain, hits give high values
In short: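 Growth inhibition is read against vehicle-treated controls after compound exposure of the mec2-1 yeast strain, which is defective in DNA damage repair or cell cycle control.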

[7] = NCI Yeast Anticancer Drug Screen. Data for the rad14 strain (AID 159);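 further: 0% = growth of vehicle-treated control cultures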; details: S. cerevisiae rad14 strain growth inhibition, hits give high values
In short: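 Here, inhibition of yeast growth was measured after compound exposure, using a strain with a genetic defect in DNA damage repair and vehicle-treated cultures as the reference.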

[8] = NCI Yeast Anticancer Drug Screen. Data for the sgs1 mgt1 strain (AID 161);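 further: 0% = growth of cultures given vehicle only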; details: S. cerevisiae sgs1 mgt1 strain, hits give high values
In short: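 Compounds are added to genetically altered yeast, and growth is compared with cultures given vehicle alone to give percent inhibition.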

[9] = NCI Yeast Anticancer Drug Screen. Data for the CLN2oe strain (AID 163);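 further: 0% = growth of vehicle-only control cultures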; details: S. cerevisiae CLN2oe strain, hits give high values
In short: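 Compound-treated yeast; growth vs vehicle ctrl = % inhibition. Genetically altered strain (cell-cycle control).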

[10] = NCI Yeast Anticancer Drug Screen. Data for the cln2 rad14 strain (AID 165);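 further: 0% = growth equal to vehicle treated cultures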; details: S. cerevisiae cln2 rad14 strain, hits give high values
In short: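 Growth inhibition, relative to vehicle-treated controls, is the read-out. The test organism is a yeast strain with defined genetic alterations, cln2 rad14.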

[11] = NCI Yeast Anticancer Drug Screen. Data for the bub3 strain (AID 167); details: S. cerevisiae bub3 mutant strain, hits give high values
In short: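 Whole-cell yeast assay. The mutant strain was incubated with compounds, and growth inhibition was determined by comparison with vehicle-treated cells.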

[12] = NCI Yeast Anticancer Drug Screen. Data for the wt2 strain (AID 169);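 further: 0% = growth of vehicle-treated yeast cultures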; details: S. cerevisiae wt2 strain growth inhibition, hits give high values
In short: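 Compound exposure of yeast; growth compared with vehicle controls; inhibition reported.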

[13] = NCI Yeast Anticancer Drug Screen. Data for the mlh1 strain (AID 171);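 further: 0% = growth of vehicle-treated control cultures of the same strain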; details: S. cerevisiae mlh1 strain growth inhibition, hits give high values
In short: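 Compounds are applied to a genetically altered yeast strain, and its growth is compared with that of vehicle-treated cultures to give percent inhibition.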

[14] = NCI Yeast Anticancer Drug Screen. Data for the mlh1 rad18 strain (AID 175); details: S. cerevisiae mlh1 rad18 strain growth inhibition, hits give high values
In short: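 Cells of a genetically altered yeast strain, deficient in DNA damage repair, were treated with compound. Their growth was then compared with that of vehicle-treated cultures to give inhibition.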

[15] = NCI Yeast Anticancer Drug Screen. Data for the rad18 strain (AID 177); details: S. cerevisiae rad18 mutant growth inhibition, hits give high values
In short: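 Compounds are applied to a repair-deficient yeast strain, and growth is compared with that of vehicle-treated cultures to give percent inhibition.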

[16] = NCI Yeast Anticancer Drug Screen. Data for the sgs1 strain (AID 173);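 further: 0% = growth of vehicle-only control cultures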; details: S. cerevisiae sgs1 mutant, hits give high values
In short: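 Compounds applied to genetically altered yeast; growth compared with vehicle-treated cultures to give % inhibition.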

[17] = at 5.0 µM (retest, dose inferred, filed as 0.5)
[18] = at 50.0 µM (retest, dose inferred, filed as 5.0)

Measured: growth inhibition

COc1ccc2nc3c([N+](=O)[O-])ccc(NCCN(C)C)c3c(NCCN(C)C)c2c1
inactive: [1]; at 1.2 µM 15% | [1]; at 3.7 µM 10% | [1]; at 11.0 µM 26% | [1]; at 33.0 µM 28% | [1]; at 100.0 µM 23% | [2]; at 1.2 µM -3% | [2]; at 3.7 µM -3% | [2]; at 11.0 µM -3% | [2]; at 33.0 µM -2% | [2]; at 100.0 µM 0% | [3]; at 1.2 µM 0% | [3]; at 3.7 µM 3% | [3]; at 11.0 µM 1% | [3]; at 33.0 µM 5% | [3]; at 100.0 µM 14% | [4]; at 1.2 µM 0% | [4]; at 3.7 µM 2% | [4]; at 11.0 µM 1% | [4]; at 33.0 µM 1% | [4]; at 100.0 µM 2% | [5]; at 1.2 µM -1% | [5]; at 3.7 µM 0% | [5]; [17] 16% | [5]; at 11.0 µM 0% | [5]; at 33.0 µM 2% | [5]; [18] 33% | [5]; at 50.0 µM 26.9% | [5]; at 100.0 µM 12% | [6]; at 1.2 µM -1% | [6]; at 3.7 µM -4% | [6]; [17] 15% | [6]; at 11.0 µM -5% | [6]; at 33.0 µM 0% | [6]; [18] 17% | [6]; at 50.0 µM 35% | [6]; at 100.0 µM 3% | [7]; at 1.2 µM -2% | [7]; at 3.7 µM -3% | [7]; at 11.0 µM -3% | [7]; at 33.0 µM -4% | [7]; at 100.0 µM 1% | [8]; [17] -2% | [8]; [18] 14% | [8]; at 50.0 µM 3.95% | [9]; at 1.2 µM -5% | [9]; at 3.7 µM -1% | [9]; at 11.0 µM 1% | [9]; at 33.0 µM -5% | [9]; at 100.0 µM -5% | [10]; [17] 29% | [10]; [18] 61% | [10]; at 50.0 µM 62.4% | [11]; at 1.2 µM -3% | [11]; at 3.7 µM -7% | [11]; [17] 14% | [11]; at 11.0 µM 1% | [11]; at 33.0 µM -3% | [11]; [18] -1% | [11]; at 50.0 µM 20.4% | [11]; at 100.0 µM -3% | [12]; at 1.2 µM -3% | [12]; at 3.7 µM 0% | [12]; at 11.0 µM -1% | [12]; at 33.0 µM -1% | [12]; at 100.0 µM -2% | [13]; at 1.2 µM -1% | [13]; at 3.7 µM -2% | [13]; at 11.0 µM -1% | [13]; at 33.0 µM -1% | [13]; at 100.0 µM 1% | [14]; [17] -7% | [14]; [18] 24% | [14]; at 50.0 µM -21.4% | [15]; at 1.2 µM 6% | [15]; at 3.7 µM 6% | [15]; at 11.0 µM 7% | [15]; at 33.0 µM 1% | [15]; at 100.0 µM -6%

CC(=O)Nc1ccc(SC(C)=O)cc1
active: [1]; at 100.0 µM 86% | [2]; at 100.0 µM 85% | [4]; at 100.0 µM 86% | [5]; [17] 80% | [5]; [18] 100% | [5]; at 50.0 µM 70.7% | [5]; at 100.0 µM 86% | [6]; [17] 72% | [6]; [18] 100% | [6]; at 100.0 µM 86% | [7]; at 100.0 µM 88% | [8]; [18] 78% | [9]; at 100.0 µM 85% | [10]; [18] 85% | [11]; [18] 77% | [11]; at 100.0 µM 87% | [12]; at 100.0 µM 88% | [16]; at 100.0 µM 88% | [14]; [18] 100% | [14]; at 50.0 µM 72.3% | [15]; at 100.0 µM 84%
inactive: [1]; at 1.2 µM 0% | [1]; at 3.7 µM -21% | [1]; at 11.0 µM -2% | [1]; at 33.0 µM 58% | [2]; at 1.2 µM -36% | [2]; at 3.7 µM -30% | [2]; at 11.0 µM -18% | [2]; at 33.0 µM 43% | [3]; at 1.2 µM -29% | [3]; at 3.7 µM -22% | [3]; at 11.0 µM -6% | [3]; at 33.0 µM -1% | [3]; at 100.0 µM 29% | [4]; at 1.2 µM -55% | [4]; at 3.7 µM -45% | [4]; at 11.0 µM -32% | [4]; at 33.0 µM 44% | [5]; at 1.2 µM -29% | [5]; at 3.7 µM -4% | [5]; at 11.0 µM 7% | [5]; at 33.0 µM 59% | [6]; at 1.2 µM -41% | [6]; at 3.7 µM -45% | [6]; at 11.0 µM -9% | [6]; at 33.0 µM 62% | [6]; at 50.0 µM 56.8% | [7]; at 1.2 µM -27% | [7]; at 3.7 µM -38% | [7]; at 11.0 µM -5% | [7]; at 33.0 µM 56% | [8]; [17] -6% | [8]; at 50.0 µM 60.6% | [9]; at 1.2 µM -5% | [9]; at 3.7 µM -17% | [9]; at 11.0 µM 12% | [9]; at 33.0 µM 47% | [10]; [17] 44% | [10]; at 50.0 µM 66.7% | [11]; at 1.2 µM -25% | [11]; at 3.7 µM -6% | [11]; [17] 18% | [11]; at 11.0 µM 0% | [11]; at 33.0 µM 63% | [11]; at 50.0 µM 55.6% | [12]; at 1.2 µM -22% | [12]; at 3.7 µM -23% | [12]; at 11.0 µM -10% | [12]; at 33.0 µM 54% | [16]; at 1.2 µM -30% | [16]; at 3.7 µM -9% | [16]; at 11.0 µM 10% | [16]; at 33.0 µM 65% | [14]; [17] 60% | [15]; at 1.2 µM -28% | [15]; at 3.7 µM -10% | [15]; at 11.0 µM -4% | [15]; at 33.0 µM 52%

Cc1ccc(-c2ccc(Nc3c4ccccc4nc4ccccc34)cc2)cn1
active: [1]; at 11.0 µM 90% | [1]; at 33.0 µM 95% | [1]; at 100.0 µM 92% | [2]; at 33.0 µM 90% | [3]; at 11.0 µM 85% | [3]; at 33.0 µM 95% | [3]; at 100.0 µM 95% | [4]; at 33.0 µM 83% | [4]; at 100.0 µM 95% | [5]; [17] 81% | [5]; at 11.0 µM 90% | [5]; at 33.0 µM 93% | [5]; [18] 97% | [5]; at 50.0 µM 97% | [5]; at 100.0 µM 88%
inactive: [1]; at 1.2 µM 6% | [1]; at 3.7 µM 48% | [2]; at 1.2 µM 30% | [2]; at 3.7 µM 20% | [2]; at 11.0 µM 43% | [2]; at 100.0 µM 67% | [3]; at 1.2 µM 22% | [3]; at 3.7 µM 44% | [4]; at 1.2 µM 4% | [4]; at 3.7 µM -5% | [4]; at 11.0 µM 7% | [5]; at 1.2 µM 15% | [5]; at 3.7 µM 60% | [6]; at 1.2 µM -20% | [6]; at 3.7 µM -25%
